Most compounds without a hit are left out; they make up all but 10% or so of the library.
GLS inh = blocks human kidney-isoform glutaminase activity; O94925; GLS enzymatic activity, qHTS titration; Potency, µM (highest dose often 45.5 µM), without a hit: top-dose activity change, negative = inhibition, actives largely listed as inhibitors; 410,000 tested, 0.21% active; also: % is scaled to controls: 0 for no effect and ±100 for the full control effect
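Assay buffer: 45 mM KH2PO4 pH 8.2, 0.02% Tween-20. hKGA acts on L-glutamine (1 mM solution added); product glutamate is reported by an oxidase/peroxidase Amplex Red coupling, with fluorescence taken at baseline and 30 min.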
JMJD2A Tudor = blocks the human JMJD2A Tudor domain | 390,000 tested, 4.4% active | Potency, µM (series often up to 114 µM), for inactives: top-dose activity change, negative = inhibition, usual class: inhibitors | O75164 | AlphaScreen JMJD2A-Tudor / H3K4me3 peptide binding; also: % is scaled to controls: 0 for no effect and ±100 for the full control effect; nearly all actives have a fitted effect of over 50% in size
HP1b binding inh = HP1-beta chromodomain-methylated histone interaction inhibition | P83916 | AlphaScreen HP1-beta / biotin-H3K9me3 peptide binding | Potency, µM (series often up to 114 µM), without a hit: top-dose activity change, negative = inhibition, hits mostly inhibitors | 390,000 tested, 0.56% active; also: nearly all actives have a fitted effect of over 70% in size
Target sequence (P83916 whole entry, looked up): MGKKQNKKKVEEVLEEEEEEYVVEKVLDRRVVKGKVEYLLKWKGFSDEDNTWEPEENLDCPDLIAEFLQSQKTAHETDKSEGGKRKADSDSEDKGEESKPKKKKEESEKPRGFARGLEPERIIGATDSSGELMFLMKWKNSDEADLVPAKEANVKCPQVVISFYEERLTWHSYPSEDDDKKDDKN
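HP1-beta protein (50 nM final) preincubated 30 min at room temperature with biotinylated H3(1-18)K9me3 peptide (50 nM) in PBS pH 7.4, 0.01% Tween-20, then compound added for 30 min. AlphaScreen streptavidin donor/nickel chelate acceptor beads (10 ug/mL final), 30 min dark, luminescence read.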
BAZ2B block = blocks human BAZ2B; Q9UIF8; AlphaScreen BAZ2B-H3K14Ac peptide displacement; 360,000 tested, 4.4% active; Potency, µM (titrated, usually from 114 µM), without a hit: top-dose activity change, negative = inhibition, hits mostly inhibitors; AID 504333; also: % is scaled to controls: 0 for no effect and ±100 for the full control effect; nearly all actives have a fitted effect of over 60% in size
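AlphaScreen displacement of biotin-H3(5-23)K14Ac peptide (50 nM final) from BAZ2B (50 nM final) in PBS pH 7.4, 0.01% Tween-20; complex preformed 30 min RT, then compounds (top 110 uM) 30 min RT, beads 20 min dark.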
L3MBTL1 inh = blocks human L3MBTL1. Q9Y468. AlphaScreen L3MBTL1–H3K9me1 peptide binding. Potency, µM (highest dose often 57.1 µM), for inactives: at the top dose activity, negative = inhibition, most hits filed as inhibitors. 230,000 tested, 0.66% active; also: % is scaled to controls: 0 for no effect and ±100 for the full control effect; nearly all actives have a fitted effect of over 60% in size
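AlphaScreen proximity signal between nickel-chelate acceptor and streptavidin donor beads (final 10 ug/mL) reports binding of 50 nM L3MBTL1 to 75 nM biotin-H3 K9me1 peptide; complex incubated with compounds 30 min at room temperature; cefsulodin titration as control.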
G9a block = blocks human histone lysine methyltransferase G9a; 350,000 tested, 8.8% active; Potency, µM (titrated, usually from 102 µM), for inactives: at the top dose activity, negative = inhibition, actives largely listed as inhibitors; Q96KQ7; G9a H3K9 monomethylation, AlphaScreen, 2 h; also: % is scaled to controls: 0 for no effect and ±100 for the full control effect; nearly all actives have a fitted effect of over 75% in size
Target sequence (Q96KQ7 913-1193 limits assumed): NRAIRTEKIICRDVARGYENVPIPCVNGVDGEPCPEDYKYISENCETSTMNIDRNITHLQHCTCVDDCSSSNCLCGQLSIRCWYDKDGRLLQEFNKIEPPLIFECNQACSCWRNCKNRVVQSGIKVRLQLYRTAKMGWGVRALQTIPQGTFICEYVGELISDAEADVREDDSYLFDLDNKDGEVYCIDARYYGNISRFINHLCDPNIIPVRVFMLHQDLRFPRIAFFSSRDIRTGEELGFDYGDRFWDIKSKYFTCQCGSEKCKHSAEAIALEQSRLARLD
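AlphaScreen read-out: biotin-H3K9 peptide (500 nM) methylation by 20 nM enzyme with 20 uM SAM, 2 h at room temperature after 15 min compound preincubation; anti-monomethyl H3K9 antibody plus donor/acceptor beads, 10 min dark.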
* marks the source's active call; other numbers are inactive results; ? = inconclusive; . = not tested or not shown; [ ] = remark or other dose. Calls follow the shape of the dose curve; as a rule, active = well fitted curve in the direction sought with a large enough effect; inconclusive = small, poorly fitted or top-dose-only effect, or another doubt; inactive = no such curve, though single readings can be large; an effect the other way counts as inactive or inconclusive. Potency is read from the fitted curve at half-maximal effect.

SMILES | GLS inh | JMJD2A Tudor | HP1b binding inh | BAZ2B block | L3MBTL1 inh | G9a block
C/C(=N\Nc1ccc([N+](=O)[O-])cc1)c1ccc(N2CCOCC2)cc1 | -15% | 4% | 6% | -3% | 3% | .
O=C1COc2ccc(C(=O)COC(=O)c3ccc(Cl)cc3[N+](=O)[O-])cc2N1 | -8% | -25% | 3% | -33% | -5% | 45µM*
O=C(NCCc1ccccc1)c1ccc2c(c1)N(Cc1ccccc1)C(=O)c1ccccc1S2=O (stereo not given) | -4% | -19% | 22% | ? | . | 3%[59 µM]
CC(=O)c1ccc(NC(=O)COCc2cc(-c3ccco3)on2)cc1 | -13% | ? | 17% | -21% | . | -3%[59 µM]
COc1ccc(NC(=O)Cn2nnc(C(=O)NCc3ccc4c(c3)OCO4)c2N)c(OC)c1 | 17% | 28µM* | 11% | -4% | . | 7%[59 µM]
CCc1ccc(-c2ccc(SCC(=O)NC3CCCC3)nn2)cc1 | 6% | . | . | . | . | .
CC(=NNC(=S)N1CCCCCC1)c1cccc2cccnc12 | 59% | 20µM* | 50µM* | . | . | .
CCCc1oc(C(=O)O)cc1CN | -28% | -19% | 39% | ? | . | ?
S=c1[nH]nc(Cn2cnc3ccccc32)n1-c1ccccc1 | -7% | 4.5µM* | -7% | -15% | -19% | 8.9µM*
O=c1[nH]ccc2c(S(=O)(=O)N3CCCNCC3)cccc12 | . | . | . | . | . | 1%[59 µM]
COc1ccc(N2CCN(C(=O)CCCC(=O)c3ccccc3)CC2)cc1 | 31% | -22% | 17% | ? | -5% | -14%
CCN(Cc1ccccc1)Cc1cc(OC)cc(OC)c1 | 7% | 34% | 63% | 33% | 10% | -13%[59 µM]
Clc1ccccc1CN1CCN(/N=C/c2ccncc2)CC1 | 3% | ? | -6% | 45µM* | ? | 45µM*
COc1ccc(CCNC(=O)CC2Nc3ccccc3NC2=O)cc1 (stereo not given) | -2% | -13%[57.1 µM] | 38% | ? | -17% | -7%[59 µM]
O=C(/C=C/c1ccc(Br)o1)OCc1nc2ccsc2c(=O)[nH]1 | ? | 40µM* | -66% | 40µM* | 3.2µM* | 18%[0.501 µM]
Cn1c(SCC(=O)N2CCOCC2)nnc1-c1cccc(NC(=O)c2ccccc2F)c1 | 1% | -5% | 32% | 11% | -8% | ?
CCCCNC(=O)C(CC)Sc1nnc(-c2ccc(F)cc2)c(-c2ccc(F)cc2)n1 (stereo not given) | -7% | -17% | -6% | -7% | . | 1%[59 µM]
CCOc1ccc2nc(Cl)c(C3CC(c4ccco4)=NN3S(C)(=O)=O)cc2c1 (stereo not given) | 4% | -25% | -22% | -5% | 0% | .
N#Cc1c(Nc2ccccc2)sc(C(=O)C2CC2)c1N | -2% | 1% | 42% | 13% | 4% | 79µM*
CCOc1ccc(CNCc2c(C(=O)O)n(Cc3ccc(OC)cc3)c3ccccc23)cc1 | -1% | -29% | -2% | ? | . | ?
CC(C)CNC(=O)C(=O)NNC(=O)C1CCCCC1 | 2% | ? | 26% | -5% | 6% | 20µM*
CC1=C(C(=O)Nc2ccccc2)C(c2cccnc2)n2nc(SCc3ccccc3Cl)nc2N1 (stereo not given) | 12% | 5% | 52% | ? | . | 2%[59 µM]
CCOC(=O)N1CCc2c(sc3c2c(=O)n(CCc2ccccc2)c(=O)n3Cc2cc(C)ccc2C)C1 | 3% | -16% | 36% | ? | . | ?
Nc1cccc2c3c(oc12)CCCC3 | 14% | -28% | 21% | -27% | . | 40µM*
O=S1(=O)C2CC3C=CC2(CN1Cc1ccccc1)O3 (stereo not given) | . | -15% | 44% | . | . | .
SMILES | GLS inh | JMJD2A Tudor | HP1b binding inh | BAZ2B block | L3MBTL1 inh | G9a block
O=C(O)COc1ccccc1/C=N/n1c(C2CCCCC2)n[nH]c1=S | -7% | 25µM* | 1% | -5% | . | 8.9µM*
C=CCn1c(NS(=O)(=O)c2ccccc2)c(S(=O)(=O)c2ccc(C)cc2)c2nc3ccccc3nc21 | 1% | 12% | 87% | -19% | 3.5µM* | 2µM*
Cc1[nH]n(-c2ccccc2)c(=O)c1Sc1ccc(Cl)cc1 | -3% | -20% | 14% | -33% | -9% | ?
COc1cc(OC)cc(C(=O)N2CCN(C(=O)c3cccc(F)c3)CC2)c1 | 3% | -5% | 29% | -8% | . | 9%[59 µM]
CCCCNC(=O)N(C)c1nc2ccccc2s1 | 19% | 8% | 46% | -4% | 15% | 50µM*
CCc1ccc(CCC(=O)Nc2nc(CC(C)=O)ns2)o1 | 8% | ? | 11% | -10% | -7% | 71µM*
COC(=O)c1cc(=O)n(CCc2ccccc2)c(=Nc2ccc(F)cc2)s1 | 1% | ? | -8% | -38% | -9% | 7.1µM*
Cc1ccc(C(c2sc3nc(-c4ccco4)nn3c2O)N2CCCCC2)cc1 (stereo not given) | 4% | -17% | -1% | -33% | . | -41%[59 µM]
O=C(NCC1CCCO1)c1sc(=S)n2c1[nH]c(=O)c1ccc(C(=O)N3CCCCC3)cc12 (stereo not given) | 23% | ? | -24% | ? | -8% | 45µM*
CN(C)[C@@H]1C(=O)C(C(N)=O)=C(O)[C@]2(O)C(=O)C3=C(O)c4c(O)ccc(Cl)c4[C@H](O)[C@H]3C[C@@H]12 | -9% | . | . | . | . | ?
CN(C)c1ccc(-c2nn3c(-c4ccccc4Cl)nnc3s2)cc1 | -2% | -22% | 53% | 19%[57.1 µM] | 3% | -12%[59 µM]
COc1cc(Cl)ccc1OC1(C)CCN(Cc2ccc(SC)cc2)C1 (stereo not given) | 19% | . | . | . | . | .
CC(=O)N1CCN(c2ccc(NCc3ccc(C)s3)cc2)CC1 | 60% | ? | -14% | 10% | ? | 45µM*
CCOc1ccc(C(=O)NCC(c2ccc3c(c2)OCO3)N2CCN(C)CC2)cc1 (stereo not given) | 1% | -13% | 12%[57 µM] | 3% | . | 7%[59 µM]
COc1cc(C#Cc2c(-c3cncn3C)n(C)c3ccc(-c4cc(OC)c(OC)c(OC)c4)cc23)cc(OC)c1 | 2% | ? | 1% | . | -25% | .
CC1NC(=O)NC1CCCCCC(=O)Nc1ccc(F)c(Cl)c1 (stereo not given) | 0% | ? | 1.1µM* | 0.79µM* | 0.32µM* | 1µM*
O=C(N/N=C/c1ccccn1)c1cc(C2CC2)[nH]n1 | 0% | 56µM* | 47% | 11µM* | -34% | ?
CCN(CC)c1ccc(NC(=O)CN2CCN(CC(=O)Nc3ccccc3OC)CC2)cc1 | 41% | 56µM* | ? | ? | . | 45µM*
CCOc1ccc(NC(=O)CN2CCN(CC(=O)Nc3ccccc3OC)CC2)cc1 | -2% | -4% | 43% | 1% | . | 45µM*
CCOC(=O)c1c(S(=O)(=O)N2CCC(C(=O)N3CCN(c4ccc(F)cc4)CC3)CC2)c(C)n(C)c1C | 28% | -22% | 4% | -35% | . | 2%[59 µM]
COc1ccc(C(=O)c2cn(Cc3cccc(C)c3)c3cc4c(cc3c2=O)OCO4)cc1 | 5% | -14% | 24% | ? | . | -26%[59 µM]
CCCNS(=O)(=O)c1ccc(CCC(=O)N2CCN(CC)CC2)cc1 | 16% | -12% | 10% | 12% | . | ?
Cc1ccccc1-c1n[nH]c(=S)n1/N=C/c1c(C)nn(-c2ccccc2)c1C | ? | ? | 25% | -5% | -1% | 1µM*

Source: PubChem (National Center for Advancing Translational Sciences (NCATS))
